According to PubChem BioAssay AID1159580 (chemical genetic matrix, 2015):
In all, about 5,500 compounds went through this assay and about 2,000 (36%) were called active. Not shown: some 18% with an inconclusive outcome. No stated cut-off is given here; in the data, active means normalized growth mostly below about 0.91 (no sharp cut-off); inconclusive means no clear call, values can overlap the other calls; inactive means mostly above about 0.92. The list shows a part of the results.

Experiment: chemical genetic growth profiling, strain panel (AID 1159580);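 further: tested at 20 µM; growth read once vehicle control cultures reached saturation at 30 °C; 1 = growth at the plate median or of vehicle wells; lower values mean less growth of the strain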
Settings: growth OD

Measured: normalized growth

O=C1CC(c2ccc(O)cc2)Oc2ccccc21 (stereo unspecified)
inactive: S. cerevisiae deletion strains, locus YBR021W, strain FUR4, hits give low values 0.896 | S. cerevisiae deletion strains, locus YBR229C, strain ROT2, hits give low values 0.918 | S. cerevisiae deletion strains, locus YDL185W, strain tfp1, hits give low values 0.907 | S. cerevisiae deletion strains, locus YDR150W, strain NUM1, hits give low values 0.919 | S. cerevisiae deletion strains, locus YGL078C, strain dbp3, hits give low values 0.944 | S. cerevisiae deletion strains, locus YHR200W, strain rpn10, hits give low values 0.924 | S. cerevisiae deletion strains, locus YIL073C, strain SPO22, hits give low values 0.786 | S. cerevisiae deletion strains, locus YIL125W, strain kgd1, hits give low values 0.94 | S. cerevisiae deletion strains, locus YKL009W, strain mrt4, hits give low values 0.976 | S. cerevisiae deletion strains, locus YLR102C, strain apc9, hits give low values 0.928 | S. cerevisiae deletion strains, locus YLR371W, strain rom2, hits give low values 0.927 | S. cerevisiae deletion strains, locus YNL128W, strain TEP1, hits give low values 0.923 | S. cerevisiae deletion strains, locus YNR052C, strain pop2, hits give low values 0.92 | S. cerevisiae deletion strains, locus YOL012C, strain htz1 0.38 | S. cerevisiae deletion strains, locus YOR061W, strain CKA2, hits give low values 0.931 | S. cerevisiae deletion strains, locus YOR069W, strain VPS5, hits give low values 0.946 | S. cerevisiae deletion strains, locus YPL241C, strain CIN2, hits give low values 0.935 | S. cerevisiae deletion strains, locus YPR141C, strain kar3, hits give low values 0.923 | S. cerevisiae deletion strains, locus YPR167C, strain met16, hits give low values 0.93
active: S. cerevisiae deletion strains, locus YAL013W, strain DEP1, hits give low values 0.894 | S. cerevisiae deletion strains, locus YCL029C, strain bik1, hits give low values 0.858 | S. cerevisiae deletion strains, locus YDL035C, strain GPR1, hits give low values 0.844 | S. cerevisiae deletion strains, locus YDL074C, strain BRE1, hits give low values 0.632 | S. cerevisiae deletion strains, locus YDL101C, strain DUN1, hits give low values 0.862 | S. cerevisiae deletion strains, locus YDL134C, strain PPH21, hits give low values 0.798 | S. cerevisiae deletion strains, locus YDL192W, strain arf1, hits give low values 0.818 | S. cerevisiae deletion strains, locus YDR101C, strain arx1, hits give low values 0.865 | S. cerevisiae deletion strains, locus YDR162C, strain NBP2, hits give low values 0.489 | S. cerevisiae deletion strains, locus YDR318W, strain mcm21, hits give low values 0.746 | S. cerevisiae deletion strains, locus YDR388W, hits give low values 0.897 | S. cerevisiae deletion strains, locus YDR502C, strain sam2, hits give low values 0.815 | S. cerevisiae deletion strains, locus YEL061C, strain CIN8, hits give low values 0.879 | S. cerevisiae deletion strains, locus YER110C, hits give low values 0.855 | S. cerevisiae deletion strains, locus YER155C, strain BEM2, hits give low values 0.769 | S. cerevisiae deletion strains, locus YER167W, strain BCK2, hits give low values 0.687 | S. cerevisiae deletion strains, locus YGL086W, strain mad1, hits give low values 0.848 | S. cerevisiae deletion strains, locus YGL248W, strain PDE1, hits give low values 0.795 | S. cerevisiae deletion strains, locus YGR078C, strain PAC10, hits give low values 0.694 | S. cerevisiae deletion strains, locus YGR135W, strain pre9, hits give low values 0.787 | S. cerevisiae deletion strains, locus YGR229C, strain SMI1, hits give low values 0.538 | S. cerevisiae deletion strains, locus YGR252W, strain gcn5, hits give low values 0.718 | S. cerevisiae deletion strains, locus YHR030C, strain SLT2, hits give low values 0.704 | S. cerevisiae deletion strains, locus YHR079C, strain IRE1 (second series), hits give low values 0.8 | S. cerevisiae deletion strains, locus YHR094C, strain hxt1, hits give low values 0.917 | S. cerevisiae deletion strains, locus YHR129C, strain ARP1, hits give low values 0.795 | S. cerevisiae deletion strains, locus YIL066C, strain RNR3, hits give low values 0.851 | S. cerevisiae deletion strains, locus YIR030C, strain dcg1, hits give low values 0.86 | S. cerevisiae deletion strains, locus YJL095W, strain BCK1, hits give low values 0.386 | S. cerevisiae deletion strains, locus YJL134W, strain LCB3, hits give low values 0.919 | S. cerevisiae deletion strains, locus YJL168C, strain set2, hits give low values 0.926 | S. cerevisiae deletion strains, locus YJL187C, strain SWE1 (second series), hits give low values 0.817 | S. cerevisiae deletion strains, locus YJR043C, strain POL32, hits give low values 0.76 | S. cerevisiae deletion strains, locus YJR075W, strain HOC1, hits give low values 0.755 | S. cerevisiae deletion strains, locus YKL068W, hits give low values 0.924 | S. cerevisiae deletion strains, locus YKL085W, strain MDH1 (second series), hits give low values 0.923 | S. cerevisiae deletion strains, locus YKL085W, strain MDH1, hits give low values 0.923 | S. cerevisiae deletion strains, locus YKL190W, strain CNB1, hits give low values 0.874 | S. cerevisiae deletion strains, locus YKR001C, strain vps1, hits give low values 0.598 | S. cerevisiae deletion strains, locus YLR039C, strain RIC1, hits give low values 0.479 | S. cerevisiae deletion strains, locus YLR058C, strain SHM2, hits give low values 0.829 | S. cerevisiae deletion strains, locus YLR262C, strain YPT6, hits give low values 0.498 | S. cerevisiae deletion strains, locus YLR268W, strain sec22, hits give low values 0.784 | S. cerevisiae deletion strains, locus YLR330W, strain CHS5, hits give low values 0.82 | S. cerevisiae deletion strains, locus YLR342W, strain FKS1 (second series), hits give low values 0.563 | S. cerevisiae deletion strains, locus YLR418C, strain cdc73, hits give low values 0.471 | S. cerevisiae deletion strains, locus YML016C, strain PPZ1, hits give low values 0.905 | S. cerevisiae deletion strains, locus YML032C, strain rad52, hits give low values 0.696 | S. cerevisiae deletion strains, locus YML124C, strain tub3, hits give low values 0.918 | S. cerevisiae deletion strains, locus YMR078C, strain ctf18, hits give low values 0.808 | S. cerevisiae deletion strains, locus YMR223W, strain ubp8, hits give low values 0.807 | S. cerevisiae deletion strains, locus YMR263W, strain SAP30, hits give low values 0.823 | S. cerevisiae deletion strains, locus YMR307W, strain GAS1, hits give low values 0.56 | S. cerevisiae deletion strains, locus YNL067W, strain RPL9B, hits give low values 0.81 | S. cerevisiae deletion strains, locus YNL153C, strain GIM3, hits give low values 0.837 | S. cerevisiae deletion strains, locus YNL233W, strain BNI4, hits give low values 0.73 | S. cerevisiae deletion strains, locus YNL250W, strain rad50, hits give low values 0.876 | S. cerevisiae deletion strains, locus YNL271C, strain bni1, hits give low values 0.915 | S. cerevisiae deletion strains, locus YNL298W, strain CLA4, hits give low values 0.903 | S. cerevisiae deletion strains, locus YNL307C, strain MCK1, hits give low values 0.176 | S. cerevisiae deletion strains, locus YNL322C, strain KRE1, hits give low values 0.9 | S. cerevisiae deletion strains, locus YOL006C, strain TOP1, hits give low values 0.462 | S. cerevisiae deletion strains, locus YOL147C, strain pex11, hits give low values 0.662 | S. cerevisiae deletion strains, locus YOR136W, strain idh2, hits give low values 0.92 | S. cerevisiae deletion strains, locus YOR144C, strain elg1, hits give low values 0.911 | S. cerevisiae deletion strains, locus YOR184W, strain ser1, hits give low values 0.465 | S. cerevisiae deletion strains, locus YOR316C, strain cot1, hits give low values 0.916 | S. cerevisiae deletion strains, locus YPL055C, strain LGE1, hits give low values 0.712 | S. cerevisiae deletion strains, locus YPR119W, strain clb2, hits give low values 0.89 | S. cerevisiae deletion strains, locus YPR163C, strain tif3, hits give low values 0.451 | S. cerevisiae deletion strains, strain wtn01, hits give low values 0.807 | S. cerevisiae strains, strain wild type, hits give low values 0.838
